# mIDH1 inhibitor: blocks human mutant IDH1 R132H enzyme | Potency, µM (series often up to 76.6 µM), without a hit: at the highest dose activity change, negative = inhibition, most hits filed as inhibitors | IDH1-R132H enzyme, NADPH consumption, diaphorase/resazurin fluorescence | O75874 | 0.093% of 390,000 active | AID 602179; also: potency is read from the fitted curve at half-maximal effect; % is scaled to controls: 0 for no effect and ±100 for the full control effect; nearly all actives have a fitted effect of over 65% in size
# Target sequence (O75874 whole entry R132H, stated change not applied): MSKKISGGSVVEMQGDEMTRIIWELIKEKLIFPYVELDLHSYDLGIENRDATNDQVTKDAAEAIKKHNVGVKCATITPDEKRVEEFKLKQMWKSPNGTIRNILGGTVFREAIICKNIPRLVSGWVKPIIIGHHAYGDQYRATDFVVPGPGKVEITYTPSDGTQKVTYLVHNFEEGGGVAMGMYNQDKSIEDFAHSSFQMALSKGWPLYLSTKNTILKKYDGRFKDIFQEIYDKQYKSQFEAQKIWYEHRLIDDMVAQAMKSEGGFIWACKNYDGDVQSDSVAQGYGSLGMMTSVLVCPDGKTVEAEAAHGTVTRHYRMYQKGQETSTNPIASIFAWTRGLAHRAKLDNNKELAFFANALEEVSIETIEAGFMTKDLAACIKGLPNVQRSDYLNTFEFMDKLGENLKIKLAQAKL
#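 IDH1-R132H (0.5 ug/mL) preincubated 30 min with compound, then NADPH (0.016 mM) and alpha-KG (2 mM) added; 80 min at RT, pH 7.5. Remaining NADPH coupled via diaphorase/resazurin to fluorescence (540/590 nm); concentration-response curves normalized to no-enzyme control.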
# LDHA block: inhibitors of human lactate dehydrogenase A | P00338 | purified LDHA, NADH/diaphorase-resazurin fluorescence; stronger effect = lower value | activity change, % (values are at about 110 or 230 µM) | 0.15% of 480,000 active | AID 1347041; in the data active = activity change below about -30%; inconclusive = mostly about -25% to -30%;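 also: plate controls were DMSO wells for no effect and wells without enzyme for full effect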
#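 LDH5 2 nM; NADH 0.06 mM, pyruvate 0.2 mM; 200 mM Tris pH 7.4, EDTA, Tween-20; 5 min RT. Detection: diaphorase 0.133 mg/mL + resazurin 37 µM, fluorescence ex540/em590 at 0 and 20 min; normalized to enzyme-free and DMSO wells.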
# GLP1R cytotox: cytotoxicity counter-screen for GLP-1 receptor inverse agonists; AID 624418; 0.13% of 410,000 active; Potency, µM (doses to about 38.3 µM), for the others: at the top dose activity change, negative = inhibition, hits mostly inhibitors; HEK293 cAMP-luciferase reporter cells, luminescence, 24 h;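 also: loss of luciferase light is scored as toxicity; potency is read from the fitted curve at half-maximal effect; % is scaled to controls: 0 for no effect and ±100 for the full control effect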
#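 Cells in DMEM/10% Nu serum/1% pen-strep, 1536-well format. Pre-incubated 12 h, dosed with 23 nL compound, incubated a further 24 h. Luciferase detection, 12 min at room temp, luminescence.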
# GLP-1R agonist: activates the human GLP-1 receptor | P43220 | HEK293 GLP-1R CRE-luciferase, luminescence, 4-6 h; cells express a hypersensitive GLP-1R form | Potency, µM (series often up to 45.6 µM), for inactives: top-dose activation, most hits filed as activators | 0.007% of 380,000 active; also: potency is read from the fitted curve at half-maximal effect; % of control where 0% means no effect
# GLP-1R inv ag: acts as inverse agonist at human GLP-1 receptor. HEK293 GLP-1R CRE-luciferase, luminescence, 24 h; GLP-1R form is constitutively active. Potency, µM (top dose mostly 38.3 µM), inactives show at the top dose activity change, negative = inhibition, most hits filed as inhibitors. 1.6% of 410,000 active. AID 624417; also: potency is read from the fitted curve at half-maximal effect; % is scaled to controls: 0 for no effect and ±100 for the full control effect; nearly all actives have a fitted effect of over 55% in size
#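 Constitutively active GLP-1R drives a cAMP-responsive luciferase in stably transfected HEK293 cells; test compounds are added after overnight (12 h) attachment and left 24 hr, and signal loss in luminescence marks inhibition.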
# PTHR1 agonist: PTHR1 (human) receptor agonism; Q03431; HEK293 GP2 PTHR1 cells, GloSensor cAMP luminescence, 1 h; Potency, µM (titrated, usually from 115 µM), without a hit: at the top dose activation, actives largely listed as activators; 0.075% of 410,000 active; AID 743266; also: potency is read from the fitted curve at half-maximal effect; nearly all actives have a fitted effect of over 55% in size
#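 HEK-293-derived GP2 cells expressing PTHR1 and a GloSensor cAMP reporter, 3,000/well, plated overnight, given luciferin plus IBMX (each 0.5 mM as added) for 1 h at 37 °C, then compound for 1 h at 37 °C. Luminescence was read after 15 min at room temperature.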
# Active calls of the source: *; i = inactive; ? = inconclusive; nt = not tested or not shown; ! = not active in a repeat; [ ] = dose if it differs, or a comment. This is a sample that favours compounds with a hit; in the whole collection about 1.7% have one here. Unless noted, calls follow the shape of the dose curve; as a rule, active = well fitted curve in the direction sought with a large enough effect; inconclusive = small, poorly fitted or top-dose-only effect, or another doubt; inactive = no such curve, though single readings can be large; an effect the other way counts as inactive or inconclusive.
SMILES,mIDH1 inhibitor,LDHA block,GLP1R cytotox,GLP-1R agonist,GLP-1R inv ag,PTHR1 agonist
CC(C)(C)c1ccc(OCCNCc2ccccc2)cc1,7%,-15,?,20%,?,-33%
C#CCN(C)CC/C=C1\c2ccccc2CSc2ccccc21,9%,-1,-3%,2%,4.5µM*,i
Cn1c(-c2ccccc2)c(C(=O)CCl)c2ccccc21,-2%,-9,?,-6%,?,-96%
N#CC1=C(N)NC(SCc2ccc(Br)cc2)=C(C#N)C12CCCCC2,-1%,-5,-14%,1%,10µM*,-85%
CCOC(=O)c1c(C)nc2sc(C(=O)Nc3ccc(C(C)=O)cc3)c(N)c2c1-c1ccc(OC)cc1,0%,-1,340%,4%,8.9µM*,0%[57.5 µM]
Cc1nc2c(O)c3c(c(O)c2nc1C)C1C=CC3CC1,21%,44,5.6µM*,-5%,?,-22%
COC(=O)c1ccc(C(=O)OCc2cccc(C(=O)OC)c2)cc1,nt,3,nt,nt,nt,nt
CC1CCN(C(C(=O)Nc2ccc(C(C)C)cc2)c2ccc3c(c2)OCO3)CC1 (stereo unspecified),14%,3,-1%,0%,4.5µM*,-37%
Cc1nc(N)nc(N)c1CCCc1ccc(Cl)c(Cl)c1,6%,-4,-30%,11%,7.1µM*,-14%
CCC1CCCCN1S(=O)(=O)c1ccc2c(c1)CCN2C(=O)C1CCC1 (stereo unspecified),3%,2,-17%,25%,?,-31%
O=C(Nc1ccc2c(c1)OCCO2)c1ccc(Br)s1,11%,0,?,-13%,10µM*,-47%
NC(=O)[C@@H]1CC2(CC(c3cccc(NC(=O)CC(c4ccccc4)c4ccccc4)c3)=NO2)CN1C(=O)COc1ccc(Cl)cc1 (stereo partly specified),-9%,-6,-21%,2%,11µM*,i
CCOc1ccccc1OCC(=O)Nc1cccc(S(=O)(=O)N2CCCCCC2)c1,4%,-1,3%,2%,?,-3%
O=C(/C=C/c1cccc([N+](=O)[O-])c1)c1ccc(OC(F)F)cc1OC(F)F,nt,14,nt,nt,nt,nt
CCCOc1ccccc1NC(=O)c1c(-c2ccccc2)noc1C,5%,0,-1%,14%,11µM*,-30%
COc1ccc(-c2cc3c(ccc4ccccc43)oc2=O)cc1,nt,5,nt,nt,nt,nt
CCCCCCC1C2=C(CC(C)(C)CC2=O)OC2=C1C(=O)CC(C)(C)C2,nt,2,nt,nt,nt,nt
COc1cc(OC)c(C2C3=C(CC(C)(C)CC3=O)Nc3n[nH]c(-c4ccccc4)c32)cc1OC (stereo unspecified),nt,22,nt,nt,nt,nt
Cc1ccc(C(c2cccc(Br)c2)c2c(C)[nH]c3ccccc23)s1 (stereo unspecified),15%,11,0%,nt,10µM*,-6%
CC(c1ccc(F)cc1)N(C)CCC(=O)N1CCCCC1 (stereo unspecified),nt,-1,nt,nt,nt,nt
Cc1[nH][nH]c(=O)c1C(c1c(C)[nH][nH]c1=O)c1cn(Cc2ccc(F)cc2)c2ccccc12,-16%,18,?,11%,2µM*,i
Cc1ccc(NC(=O)Cn2c(-c3nonc3N)nc3ccccc32)cc1C,-1%,-2,6%,nt,5%,-9%
CCOC(=O)c1nn(-c2ccc3c(c2)CCN3C(C)=O)cc1O,-3%,6,-17%,0%,11µM*,-22%[57.5 µM]
Cc1ccc(NC(=S)NCc2cccn2C)cc1,2%,4,-3%,3%,1%,3.5µM*
CCCn1c2ccc(C)cc2c2nnc(SCCN3CCCCC3)nc21,12%,2,-13%,15%,7.1µM*!,1%
SMILES,mIDH1 inhibitor,LDHA block,GLP1R cytotox,GLP-1R agonist,GLP-1R inv ag,PTHR1 agonist
CCN1CCN(Cc2ccc(NC(=O)Nc3ccccc3)cc2)CC1,9%,3,0%,-8%,?,-23%
Cc1cc(C)c(CN2CCN(C(=O)Cn3cnc4c(OCc5ccccc5)ncnc43)CC2)c(C)c1,3%,2,-11%,0%,6.3µM*,-42%
O=C(NNc1ccc(C2CCCCC2)cc1)C(O)(c1ccccc1)c1cccs1 (stereo unspecified),1%,1,?,-11%,-8%,i
Cc1cccc(C(=O)OCC(=O)c2c(N)n(CC(C)C)c(=O)n(C)c2=O)c1O,-3%,1,-14%,-2%,10µM*,-33%
COc1ccc2[nH]c3c(NCCC4=CCCCC4)ncnc3c2c1,-7%,5,?,7%,5µM*,-47%
CCOc1ccc(S(=O)(=O)N(CC(=O)N2CCc3ccccc32)Cc2ccco2)cc1,2%,-3,-4%,-11%,8.9µM*,i
COc1ccc2ccccc2c1CN1CCN(C(=O)c2ccccc2)CC1,10%,11,-8%,-3%,10µM*,i
CN(C)CCCn1c(SCC(=O)Nc2nc(-c3cccc(Br)c3)cs2)nc2ccccc2c1=O,-6%,-7,?,10%,11µM*,i
O=C(Nc1cccc(C(F)(F)F)c1)C1CCN(S(=O)(=O)c2cccs2)CC1,-9%,0,-19%,nt,?,-18%
Cc1ccc(-c2c(NC(=O)c3cccs3)oc3ccccc3c2=O)cc1,nt,1,nt,nt,nt,nt
Cc1ccc(S(=O)(=O)N2C[C@H]3n4c(=O)ccc(=O)n4C[C@H](OC(=O)NCc4ccccc4)[C@@]3(O)C2)cc1,-4%,-9,-11%,-5%,?,-64%
CCOc1ccccc1NC(=O)c1nn(-c2ccc(OC)cc2)ccc1=O,nt,3,nt,nt,nt,nt
CC(C)(C)NC(=O)CSc1nnc(-c2ccccc2)c(-c2ccccc2)n1,-3%,2,4%,8%,8.9µM*,-29%
Cc1cc(O)c(-c2n[nH]c3c2C(c2ccccc2F)N(CCCO)C3=O)cc1Cl (stereo unspecified),nt,2,nt,nt,nt,nt
C=Cc1ccc(CN2C(=O)N(c3cc(OC)cc(OC)c3)S(=O)(=O)c3ccccc32)cc1,nt,-3,nt,nt,nt,nt
COc1cc(C2CC(=O)N(Cc3ccc(F)cc3)c3ccccc3S2)cc(OC)c1OC (stereo unspecified),-9%,-6,4%,-7%,11µM*,-42%
Cc1cccc(C)c1NC(=O)C(C)c1ccc(-c2ccccc2)c(F)c1 (stereo unspecified),-1%,-4,-4%,-13%,10µM*,-14%[57.5 µM]
CCCC(=O)Nc1ccc(S(=O)(=O)NCCn2nc(-c3ccccc3)ccc2=O)cc1,nt,0,nt,nt,nt,nt
CCOC(=O)C(=NC(C)CC)NNc1cccc(C(F)(F)F)c1 (stereo unspecified),9%,2,2%,3%,?,i
Cc1cc(=O)oc(C)c1C(=O)Nc1c(C)n(C)n(-c2ccccc2)c1=O,6%,-3,23%,-1%,11%,i
Cc1ccc(C)c(N2CCN(C(=O)c3ccc(CS(=O)c4ccc(Cl)cc4)o3)CC2)c1 (stereo unspecified),nt,0,nt,nt,nt,nt
CC1CCN(CC2CCCCCN2)CC1 (stereo unspecified),nt,-22,nt,nt,nt,nt
